This is an account of results in PubChem BioAssay AID933 (National Center for Advancing Translational Sciences (NCATS), 2009).

Structures are written as SMILES. Records with an inconclusive call do not appear. A call without a number means that no potency is given here. Unmarked numbers belong to inactive results. Calls of active or inactive are those of the source. Calls follow the shape of the dose curve; as a rule, active = well fitted activation curve with a large enough effect in the signal ratio, with a control signal flat; inconclusive = small, poorly fitted or top-dose-only effect, or a change in a side signal; inactive = flat fitted curve, though single readings scatter; the % refers to the signal ratio.
Potency is read from the fitted curve at half-maximal effect.

Thyrotropin receptor (Homo sapiens), sequence (P16473 whole entry, looked up): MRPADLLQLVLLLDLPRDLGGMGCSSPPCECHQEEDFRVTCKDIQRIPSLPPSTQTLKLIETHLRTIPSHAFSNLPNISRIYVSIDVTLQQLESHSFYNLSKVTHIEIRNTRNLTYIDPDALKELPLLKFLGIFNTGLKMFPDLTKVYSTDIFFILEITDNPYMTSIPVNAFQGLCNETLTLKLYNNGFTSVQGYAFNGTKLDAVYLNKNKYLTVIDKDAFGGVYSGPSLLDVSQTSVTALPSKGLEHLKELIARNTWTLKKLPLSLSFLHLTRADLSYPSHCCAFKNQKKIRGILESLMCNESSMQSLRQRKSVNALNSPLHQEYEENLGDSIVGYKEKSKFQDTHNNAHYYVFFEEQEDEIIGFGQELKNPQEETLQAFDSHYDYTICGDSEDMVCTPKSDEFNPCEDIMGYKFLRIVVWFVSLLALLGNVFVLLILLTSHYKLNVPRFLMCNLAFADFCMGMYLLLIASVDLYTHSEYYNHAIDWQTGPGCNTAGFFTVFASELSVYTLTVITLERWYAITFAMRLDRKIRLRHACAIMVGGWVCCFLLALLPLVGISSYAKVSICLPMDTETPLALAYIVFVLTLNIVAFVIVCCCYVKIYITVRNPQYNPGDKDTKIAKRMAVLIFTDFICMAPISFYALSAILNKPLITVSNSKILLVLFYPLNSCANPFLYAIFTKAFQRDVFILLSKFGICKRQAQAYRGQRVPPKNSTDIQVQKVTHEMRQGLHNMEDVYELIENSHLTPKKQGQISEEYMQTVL

The target in this assay is Thyrotropin receptor (Homo sapiens) (UniProt P16473). Kind of assay: Secondary Concentration-Response Assay for Agonists of the Thyroid Stimulating Hormone Receptor: HTRF Activity Detection.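 As to activation: HEK 293 cells stably expressing human TSHR with RO 20-1724 phosphodiesterase inhibitor.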 Particulars: HEK293-TSHR cells, cAMP HTRF ratio, 30 min; series mostly up to 91.7 µM. The method, boiled down:
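Orthogonal confirmation in a separate TSHR-transfected HEK 293 line: cells in medium with 10 % FCS and 100 uM RO 20-1724 got compound for 30 min at room temperature. cAMP was measured by HTRF (d2-cAMP/anti-cAMP antibody), 615/660 nm emission.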
A general note: Time-resolved FRET reads energy transfer from a long-lived donor to a nearby acceptor.
Regarding `O=C(c1ccccc1O)N(Cc1ccco1)Cc1ccco1`, the Potency result is “inactive”.

For `COc1ccc(C(=O)N(Cc2ccco2)Cc2cccs2)cc1`, the Potency result was “inactive”.

As to `COc1ccc(/C=N/O)cc1COc1ccc(NC(C)=O)cc1`, the Potency result was “inactive”.

Consider `COc1ccc(C2Nc3ccccc3C(=O)N2Cc2ccccc2)cc1COc1ccc(NC(=O)c2ccccc2)cc1` (stereo not given), for which the Potency entry is “inactive”.

Take `O=C1c2ccccc2NC(c2cccc(O)c2)N1Cc1ccco1` (stereo not given): the Potency entry is “inactive”.

As to `COc1ccc(C2Nc3ccccc3C(=O)N2Cc2ccc(C(C)(C)C)cc2)cc1COc1ccc(NC(C)=O)cc1` (stereo not given), the Potency result is “inactive”.

Take `COc1ccc(C2Nc3ccccc3C(=O)N2c2ccc(F)cc2)cc1Cn1nnc2ccccc21` (stereo not given): the Potency result was “inactive”.

With `COc1cc(OC)cc(C(=O)N2c3ccc(F)cc3CCC2C)c1` (stereo not given), the activation was -0.327% [at 0.00035 µM].

As for `COc1ccc(S(=O)(=O)NCCC(=O)NCc2ccc(F)cc2)cc1`, the activation was -0.0801% [at 0.00035 µM].

As for `O=C1c2ccccc2NC(c2ccccc2O)N1Cc1ccccc1` (stereo not given), the Potency result was “inactive”.

Consider `CCOC(=O)COc1ccccc1C1Nc2ccccc2C(=O)N1c1cccc(Cl)c1` (stereo not given), for which the Potency result was “inactive”.

`Cc1cc(-n2c(C)cc(C(=O)CSc3nnnn3-c3ccc(Cl)cc3)c2C)no1`: the activation was 1.18% [at 0.00035 µM].

Turning to `COc1cccc(OCc2cc(C3Nc4ccccc4C(=O)N3Cc3ccco3)ccc2OC)c1` (stereo not given), the Potency entry was “inactive”.

Consider `COc1cccc2cc(C(=O)N(Cc3cccs3)Cc3cccs3)c(=O)oc12`, for which the Potency entry is “inactive”.

With `COC(=O)c1cc(NC2c3ccccc3C(=O)N2c2cccnc2)cc(C(=O)OC)c1` (stereo not given), the activation is -0.103% [at 0.00035 µM].

Consider `CCOc1cc(C2Nc3ccccc3C(=O)N2Cc2ccco2)ccc1O` (stereo not given), for which the Potency result is “inactive”.

On to `COC(=O)C1=C(C)OC(N)=C(C#N)C1C1CCCCC1` (stereo not given), for which the activation was -0.764% [at 0.00035 µM].

Consider `Cc1ccc(N(CC(=O)NCc2ccco2)S(=O)(=O)c2ccccc2)cc1`, for which the activation is 0.48% [at 0.00035 µM].

Take `COc1ccc(C2Nc3ccccc3C(=O)N2Cc2ccccc2)cc1Oc1ccc(NC(C)=O)cc1` (stereo not given): the Potency entry is “inactive”.

Turning to `COc1cc(C2Nc3ccccc3C(=O)N2c2ccccc2)ccc1O` (stereo not given), the Potency result was “inactive”.

On to `CSc1nc(NC(C)(C)C)nc(Oc2ccc(=O)[nH]n2)n1`, for which the activation is -0.106% [at 0.00035 µM].

For the compound `O=C(Nc1ccccn1)NC12CC3CC(CC(C3)C1)C2`, the activation is 0.487% [at 0.00035 µM].

In the case of `CCCN1C(=O)c2ccccc2NC1c1ccc(OC)cc1O` (stereo not given), the Potency result was “inactive”.

With `COc1ccc(CN(Cc2ccccc2)C(=O)C2CC2)cc1COc1ccc(NC(C)=O)cc1`, the Potency was 15.8 µM (active).

Regarding `O=C(COC(=O)C1c2ccccc2Oc2ccccc21)Nc1ccc2c(c1)OCO2`, the activation is 0.151% [at 0.00035 µM].

For `COc1ccc(N(C)S(=O)(=O)c2cccc(C(=O)NC3=NCCS3)c2)cc1`, the activation was 1.29% [at 0.00035 µM].

Take `Oc1ccccc1Cn1c(-c2ccccc2O)nc2ccccc21`: the activation is -0.344% [at 0.00035 µM].

Regarding `Nc1ccccc1C(=O)NCc1ccco1`, the Potency result is “inactive”.

Regarding `COc1ccc(-c2nc3ccc(Cl)cc3c(=O)n2Cc2ccccc2)cc1COc1ccc(NC(C)=O)cc1`, the Potency entry is “inactive”.

In the case of `Cc1occc1-c1nnc(SCC(=O)NCc2ccc3c(c2)OCO3)n1CC(C)C`, the activation was 0.411% [at 0.00035 µM].

`COc1ccc(C2Nc3ccccc3C(=O)N2Cc2ccco2)cc1COc1ccc(F)cc1` (stereo not given): the Potency result is “inactive”.

On to `O=C(CN(Cc1ccc(F)cc1)S(=O)(=O)c1ccccc1)N1CCCCC1`, for which the activation is 0.34% [at 0.00035 µM].

As to `COc1ccc(CN(Cc2ccccc2)C(=O)c2ccc(NC(C)=O)cc2)cc1COc1ccc(NC(C)=O)cc1`, the Potency entry was “inactive”.

With `CC(C)CC(=O)Nc1cccc(-c2cn3ccsc3n2)c1`, the activation was 0.105% [at 0.00035 µM].

Regarding `O=C(c1ccc(Br)o1)N(Cc1ccccc1)c1ccccn1`, the activation was 0.801% [at 0.00035 µM].
